Test results from PubChem BioAssay (NCI).
About 79,000 compounds went through this panel and 15% of them were active in at least one assay; those are over-represented in the sample as a whole. Cut-off read from the data, not from the text of the source: active = growth inhibition above about 70%; inactive = the rest.

Columns and labels:
[1] = NCI Yeast Anticancer Drug Screen. Data for the rad50 strain (AID 155);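 note: 0% = growth of vehicle-only cultures of the same strain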; conditions: S. cerevisiae rad50 strain growth inhibition; at 50.0 µM; stronger effect = higher value
How it was run: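 Growth of the mutant yeast was measured after compound exposure and referenced to vehicle-treated cultures.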

[2] = NCI Yeast Anticancer Drug Screen. Data for the mec2-1 strain (AID 157); conditions: S. cerevisiae mec2-1 strain, at 50.0 µM, stronger effect = higher value
How it was run: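 Cells of the genetically defined mec2-1 yeast strain are incubated with test compound. Inhibition of growth is calculated against vehicle-treated controls.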

[3] = NCI Yeast Anticancer Drug Screen. Data for the sgs1 mgt1 strain (AID 161);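 note: 0% = growth of cultures given vehicle only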; conditions: S. cerevisiae sgs1 mgt1 strain, at 50.0 µM, stronger effect = higher value
How it was run: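 Genetically altered yeast, compound exposure, growth inhibition relative to vehicle.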

[4] = NCI Yeast Anticancer Drug Screen. Data for the cln2 rad14 strain (AID 165);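 note: 0% = growth equal to vehicle treated cultures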; conditions: S. cerevisiae cln2 rad14 strain, at 50.0 µM, stronger effect = higher value
How it was run: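 The screen exposed genetically defined yeast (cln2 rad14) to test compounds and scored growth inhibition relative to vehicle-treated controls.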

[5] = NCI Yeast Anticancer Drug Screen. Data for the bub3 strain (AID 167); conditions: S. cerevisiae bub3 mutant strain, at 50.0 µM, stronger effect = higher value
How it was run: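 Whole-cell yeast assay. The mutant strain was incubated with compounds, and growth inhibition was determined by comparison with vehicle-treated cells.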

[6] = NCI Yeast Anticancer Drug Screen. Data for the mlh1 rad18 strain (AID 175); conditions: S. cerevisiae mlh1 rad18 strain growth inhibition; at 50.0 µM; stronger effect = higher value
How it was run: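 Compound-treated yeast growth, normalised to vehicle controls. Strain bears defined DNA repair mutations.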

Measured: growth inhibition

CCOP(=O)(OCC)SC#N
inactive: [1] 15.1% | [2] -2.85% | [3] -6.4% | [4] 6.5% | [5] -1.05% | [6] 16.1%

CC1(C)OC2OCCC(N=[N+]=[N-])C2O1 (stereo unspecified)
inactive: [1] 0.85% | [2] -5.35% | [3] -0.95% | [4] -29.8% | [5] -0.75% | [6] -4.4%

O=c1oc2cc(O)ccc2c(O)c1C(c1ccc2ccccc2c1)c1c(O)c2ccc(O)cc2oc1=O
inactive: [1] 8.65% | [2] 31.2% | [3] 36.7% | [4] 35.8% | [5] 17.2% | [6] -17.4%

CC(Cl)CN(CC(C)Cl)c1ccc2c(c1)Cc1cc([N+](=O)[O-])ccc1-2 (stereo unspecified)
inactive: [1] 10.3% | [2] 5.7% | [3] 33.7% | [4] 25.9% | [5] 4.5% | [6] 12.7%

CC(=O)OC1CC2(C)C(=CC1C1SCCS1)CCC1C2CCC2(C)C(OC(C)=O)CCC12 (stereo unspecified)
inactive: [1] -7.6% | [2] 3.2% | [3] -31.5% | [4] 14.7% | [5] -49.5% | [6] 11.3%

O=C(Nc1ccc(S(=O)(=O)F)cc1)/C(=C\c1ccc([N+](=O)[O-])cc1)c1cccc(Cl)c1
inactive: [1] 12.4% | [2] 4.3% | [3] -18.2% | [4] 31.4% | [5] -0.7% | [6] 11.1%

CCC1(O)N=C(c2ccccc2)c2ccccc2-n2cccc21 (stereo unspecified)
inactive: [1] 1.7% | [2] 4.25% | [3] 8.65% | [4] 0.55% | [5] 2.2% | [6] 6.5%

FC(F)(F)c1ccc2c(c1)N(CCCl)c1ccccc1S2
inactive: [1] 4.3% | [2] -8.05% | [3] -2.4% | [4] -79.2% | [5] 1.5% | [6] -4.6%

CN(C)C(=O)Oc1ccc(C2CCCN2C)cn1 (stereo unspecified)
inactive: [1] 3.95% | [2] 5.45% | [3] 3.75% | [4] -13.1% | [5] -6% | [6] -22.7%

CCCC[As](=O)(O)CC(C)C
inactive: [1] -3.2% | [2] -1.75% | [3] -7.4% | [4] 4.9% | [5] -14.2% | [6] 1.2%

O=C(O)c1c(Cl)n(Cc2cc(Cl)ccc2Cl)c2ccccc12
inactive: [1] 4.5% | [2] 14.3% | [3] 19.9% | [4] 19.9% | [5] 11.3% | [6] 22.2%

COc1ccc(N=NC(=O)NC(CC(C)C)C(=O)NC(C)C(=O)O)cc1 (stereo unspecified)
inactive: [1] -11.8% | [2] -26.4% | [3] -8.5% | [4] -19.6% | [5] -31.4% | [6] 5.15%

COc1ccc2c(C3(O)CCNCC3)c[nH]c2c1
inactive: [1] 0.1% | [2] -1.3% | [3] -3.7% | [4] 2.75% | [5] -3.7% | [6] 3.8%

CCN(CC)CCn1c(=O)n(C)c2ccccc21
inactive: [1] 2.75% | [2] -18.7% | [3] -13.3% | [4] -35% | [5] -1.65% | [6] 20.9%

CC1(C)N(C(=S)Nc2ccccc2)C1(C)C
inactive: [1] 6.45% | [2] 1.3% | [3] 5.25% | [4] -26.2% | [5] -5.2% | [6] 5.8%

O=C(CI)NCCNC(=O)CI
inactive: [1] 11.1% | [2] 16.2% | [3] 21.4% | [4] 20.6% | [5] 10.6% | [6] 39.5%

CC(SC(C)C(=O)N/N=C/c1ccc(N(CCCl)CCCl)cc1)C(=O)N/N=C\c1ccc(N(CCCl)CCCl)cc1 (stereo unspecified)
inactive: [1] -0.45% | [2] -0.55% | [3] -6.05% | [4] -10.7% | [5] 5.05% | [6] 26.1%

CC12CCC3C(CCC4CC(Cl)CCC43C)C1CCC2=O (stereo unspecified)
inactive: [1] 9.95% | [2] 8.5% | [3] 6.25% | [4] -59.4% | [5] -6.1% | [6] -5.05%

Cc1cc(NC(=O)/C=C/c2ccc([N+](=O)[O-])cc2Cl)ccc1S(=O)(=O)F
inactive: [1] -30.5% | [2] -8.5% | [3] -5.6% | [4] -17.4% | [5] 2.85% | [6] -32.5%

O=C1NC(=S)NC(=O)C1=Cc1ccc2ccccc2n1
inactive: [1] -7.9% | [2] -0.6% | [3] 1.55% | [4] 8.4% | [5] -6.35% | [6] -16.4%

Nc1ccccc1Nc1ccccc1C(=O)[O-].Nc1ccccc1Nc1ccccc1C(=O)[O-].[Cu+2]
inactive: [1] -3.5% | [2] 7.8% | [3] -19.5% | [4] -3.3% | [5] -11.8% | [6] 7.75%

CCCCC1(CCC)C(=O)NC(=O)NC1=O
inactive: [1] 9.8% | [2] 9.5% | [3] 1% | [4] 13.7% | [5] 1% | [6] 15.8%

Nc1noc(N)n1
inactive: [1] -43% | [2] -22.1% | [3] -26.8% | [4] -23.1% | [5] -18.1% | [6] -28.4%

CN(N)c1ccc([N+](=O)[O-])cc1[N+](=O)[O-]
inactive: [1] -5.75% | [2] -39.1% | [3] -29.8% | [4] -6.2% | [5] -3.2% | [6] -39.1%

Cn1nnc(C(N)=O)n1
inactive: [1] -9.65% | [2] -15.2% | [3] -15.8% | [4] -12.8% | [5] -4.2% | [6] -18.8%

O=C(OC12CCN(CC1)CC2)c1ccccc1
inactive: [1] -7.55% | [2] 8.6% | [3] 4.25% | [4] -50.2% | [5] 8.15% | [6] 0.5%

N.N.N.N.O=C([O-])C(Cl)Cl.O=C([O-])C(Cl)Cl.[Co+3].[O-][Cl+3]([O-])([O-])[O-]
inactive: [1] -10.1% | [2] -13.2% | [3] -23.1% | [4] -15.2% | [5] -6.1% | [6] -13.6%

O=C1NC(=O)C(=Cc2ccccn2)C(=O)N1
inactive: [1] -0.95% | [2] -25% | [3] -0.45% | [4] 18.6% | [5] -6.4% | [6] 2.3%

COc1ccc2c(=O)c3ccccc3oc2c1CN(CCCl)CCCl
inactive: [1] 19.9% | [2] 16.4% | [3] -5.2% | [4] 13.2% | [5] -3.1% | [6] -8.25%

CCOP(=O)(NCc1ccccc1)c1ccc(N)cc1 (stereo unspecified)
inactive: [1] 6.05% | [2] -6.45% | [3] 7.65% | [4] 1.95% | [5] -0.5% | [6] 7.15%

O=C1NCCCC1(Cl)Cl
inactive: [1] 4.75% | [2] -1.25% | [3] 4.2% | [4] -16.3% | [5] -10.6% | [6] 13.2%

COc1ccc(N2CC=C(c3ccccc3)OP2(=O)N(CCCl)CCCl)cc1 (stereo unspecified)
inactive: [1] -49.8% | [2] -4.5% | [3] -3.45% | [4] 9.75% | [5] 6.4% | [6] -3.2%

C=CC1CC=CCC1 (stereo unspecified)
inactive: [1] -7.1% | [2] -5.2% | [3] 9.15% | [4] -25.2% | [5] -0.55% | [6] -11.9%

CC(=O)c1cccc(S(=O)(=O)F)c1
inactive: [1] -9.7% | [2] -11.3% | [3] -3.25% | [4] 13% | [5] -14.9% | [6] -11.8%

CN(C)CC#CCN(C)C
inactive: [1] 28.1% | [2] 5% | [3] -1% | [4] -10.8% | [5] 0.45% | [6] 7.2%

[Se]=[Hf]=[Se]
inactive: [1] 1.35% | [2] -24.7% | [3] -28.7% | [4] -8.6% | [5] -11.8% | [6] -26.6%

Cc1cc(=O)oc2cc(OC(=O)N(C)C)c(Cl)cc12
inactive: [1] -0.5% | [2] -11.3% | [3] 17.4% | [4] 24.4% | [5] 18.2% | [6] 10.3%

CN(C)CCNC(=O)c1cc([N+](=O)[O-])cc2c1Oc1ccccc1O2
inactive: [1] -7.05% | [2] -12.6% | [3] -7.35% | [4] 16.9% | [5] -7.2% | [6] -7.3%

Cc1cc(NC(=O)Oc2ccc([N+](=O)[O-])cc2)ccc1S(=O)(=O)F
inactive: [1] 1.85% | [2] 39.4% | [3] 14.2% | [4] 4% | [5] 28.6% | [6] 35%

CC(=O)c1ccc(Br)cc1
inactive: [1] 2% | [2] -5.5% | [3] -0.65% | [4] 8.7% | [5] 5.75% | [6] 1%

CCC(=O)[O][Sn]([CH3])([CH3])[O][Sn]([CH3])([CH3])[O]C(=O)CC
inactive: [1] -2.55% | [2] 18.1% | [3] -28.8% | [4] 11.8% | [5] -16.9% | [6] 3.25%
